Screens: PubChem, The Scripps Research Institute Molecular Screening Center
Sampled rows, rich in hits. Any-hit rate of the full collection: about 4.5%.
GAA850 FXN act – activators of GAA850 frataxin (FXN) promoter; HEK293 lucGAA850 FXN promoter luciferase reporter, 24 h; percent of 10 µM SAHA response; activation, % at 6 µM; 0.56% of 360,000 active; AID 540364;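 active = activation above the average of all compounds screened plus 3 SD, cutoff fixed separately per campaign, cut at about 7.5% in these data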
hgDAF12 agonist – hgDAF-12 agonism, primary luciferase screen; HEK293 GAL4-hgDAF12 UAS-luciferase reporter, agonist luminescence; normalized to butyrate control; activation, % at 6.8 µM; 1.8% of 370,000 active;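 active = activation above a cutoff set at the mean of all screened compounds plus 3 SD, cut at about 10% in these data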
DAX1 inh-1 – DAX1 (NR0B1) inhibition, primary screen; AID 652010; 1.1% of 370,000 active; inhibition, % at 6.8 µM; HEK293T StAR-luciferase reporter, SF-1/DAX-1 repression relief;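 active = inhibition above the mean over all tested compounds plus 3 SD, cut at about 3.6% in these data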;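 also: higher inhibition means more luminescence from relief of DAX-1 repression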
DAX1 inh-2 – inhibits human nuclear receptor DAX1 | P51843 | 0.99% of 340,000 active | HEK293 Gal4-DAX1 luciferase reporter, luminescence | AID 504766 | inhibition, % at 6.75 µM;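 active = inhibition above the mean over all tested compounds plus 3 SD, cut at about 4.2% in these data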;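 also: inhibition shows as a rise in luminescence from relieved DAX1 repression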
Target sequence (P51843 207-470 limits assumed): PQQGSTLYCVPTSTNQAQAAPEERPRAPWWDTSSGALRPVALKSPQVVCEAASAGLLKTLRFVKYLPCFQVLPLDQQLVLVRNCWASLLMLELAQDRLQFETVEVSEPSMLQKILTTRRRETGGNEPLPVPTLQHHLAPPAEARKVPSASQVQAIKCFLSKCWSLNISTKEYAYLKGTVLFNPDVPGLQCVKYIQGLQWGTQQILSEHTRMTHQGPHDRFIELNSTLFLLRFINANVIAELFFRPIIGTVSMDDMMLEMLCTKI
hcDAF12 agonist – activates DAF-12 receptor from parasite H. contortus; activation, % at 6.8 µM; HEK293 hcDAF-12 lit1-tk-luc reporter, luminescence; 0% DMSO, 100% Δ7-dafachronic acid; AID 652067; 1.4% of 370,000 active;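 active = activation above the mean of all tested compounds plus 3 SD, cut at about 5.5% in these data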
ssDAF-12 act – activators of S. stercoralis DAF-12 nuclear receptor | HEK293 ssDAF-12/GRIP1 lit1-tk-luc reporter, luminescence; % of 3 µM dafachronic acid response | activation, % at 6.8 µM | 1% of 370,000 active | AID 652126;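 active = activation above the mean over all tested compounds plus 3 SD, cut at about 0.9% in these data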
Of the large screens only hits and unclear results are named; the others gave an inactive call.

Clc1cnc(N/N=C/c2cccs2)c(Cl)c1	ssDAF-12 act 1.0
O=[N+]([O-])c1ncccc1OCc1ccccc1Br	none
CCN(C[C@H]1[C@@H](c2ccc(C3=CCCC3)cc2)[C@H](CO)N1Cc1ccccn1)S(=O)(=O)c1ccccc1[N+](=O)[O-]	none (no result: GAA850 FXN act, DAX1 inh-2)
C[C@@H]1ON(C)[C@H]2C[C@H]3c4[nH]c5c(-c6ccccc6)cccc5c4CCN3C(=O)[C@@H]12	none (no result: GAA850 FXN act, DAX1 inh-2)
COC(=O)Cn1c2nc3ccccc3nc2c2cccc(C)c21	none
C=C(C)c1nc(Oc2ccccc2)nc(Oc2ccccc2)n1	DAX1 inh-2 6.0
O=C(COC(=O)c1n[nH]c2ccccc12)Nc1ccc(Cl)cc1[N+](=O)[O-]	none
CCOC(=O)[C@@]12CCC3=C1N(CCC3)C(=O)[C@H](CC(=O)N1CCCC1)C2	none (no result: GAA850 FXN act, DAX1 inh-2)
CCOC(=O)c1c(-c2ccccc2)cn2c(C)cc(C)nc12	hgDAF12 agonist 12.0
Cn1nc(-c2ccccc2)cc1NS(=O)(=O)c1ccc(C#N)cc1	DAX1 inh-2 4.3
COc1ccc(C(=O)Nc2nc3ccccc3s2)c(OC)c1	none
Cc1csc2nc(CCNS(=O)(=O)c3cccs3)cn12	hgDAF12 agonist 13
COc1ccc(C(=O)CC(=O)C(=O)NCCc2cccc(C)c2)cc1	hcDAF12 agonist 6.4
COC(=O)[C@]12C[C@H](CC(=O)NCc3cccc(C(F)(F)F)c3)C(=O)N(Cc3cccc4ccccc34)C1=C[C@H](C(C)(C)C)O[C@@H]2C	none (no result: GAA850 FXN act, DAX1 inh-2)
Nc1ccc(Cc2ccc([N+](=O)[O-])cc2)cc1	DAX1 inh-2 5.2
CC1CCN(c2c3c(nc4ncnn24)CCCC3)CC1	none (no result: GAA850 FXN act, DAX1 inh-2)
Cn1cccc1C(=O)C(=O)Nc1ccccc1C(F)(F)F	DAX1 inh-2 4.4
Oc1cccc(/C=N/Nc2ncnc3c2ncn3Cc2ccccc2)c1	none
O=C(OCc1cn(Cc2cccc(F)c2)nn1)N1CCCCC1	none (no result: GAA850 FXN act, DAX1 inh-2)
Cc1ccc(S(=O)(=O)Nc2ccc(O)c3ccccc23)c(C)c1	none
O=C(N/N=C\c1ccc(COc2ccc([N+](=O)[O-])cc2)o1)c1ccc(Cl)cc1	none
CCc1ccc(C(=O)Nn2c(C)nc3ccccc3c2=O)cc1	ssDAF-12 act 1.0
COc1cc2c(c(OC)c1OC)-c1ccc(SC)c(=O)cc1C(NC(=O)c1ccccc1)CC2 (stereo not drawn)	DAX1 inh-1 3.7
N#C/C(=C\c1ccccc1C(=O)O)c1nc2ccccc2[nH]1	DAX1 inh-2 4.4
O=C(Cc1cccs1)NC1CCCCN(Cc2ccc(Cl)cc2)C1=O (stereo not drawn)	none (no result: GAA850 FXN act, DAX1 inh-2)
CC(C)c1ccc(NC(=S)NNC(=O)c2cccs2)cc1	hgDAF12 agonist 11.4
COc1ccc(NS(=O)(=O)c2cccc(C(=O)NCC(c3ccc(OC)cc3)N3CCCCC3)c2)cc1 (stereo not drawn)	none
Cc1cccn2cc(CSc3ccccc3N)nc12	hgDAF12 agonist 12.0, DAX1 inh-1 4.0
O=[N+]([O-])c1cc(Cl)ccc1-c1nc(-c2ccncc2)no1	none
CCC(=O)Nc1ccc(Cl)cc1C(=O)c1ccc[nH]1	none (no result: GAA850 FXN act, DAX1 inh-1, DAX1 inh-2)
O=C(Cn1ncc(N2CCCC2)c(Cl)c1=O)c1ccc(Cl)cc1	ssDAF-12 act 1.6
Cc1cc(NC(=O)COc2ccccc2C(N)=O)no1	DAX1 inh-2 4.8
S=c1[nH]nc(-c2ccn[nH]2)n1-c1ccccc1Cl	ssDAF-12 act 1.2
CCOC(=O)[C@@]12CN(C(=O)OC(C)(C)C)CC=C1N(Cc1ccc(OC)cc1)C(=O)[C@H]2CC(=O)N1CCSCC1	none (no result: GAA850 FXN act, DAX1 inh-2)
COC(=O)[C@H]1Cc2c([nH]c3ccccc23)[C@H](c2ccccc2)N1	hcDAF12 agonist 6.4
O=C(NN=Cc1ccccc1C(F)(F)F)c1cc(-c2ccc(Cl)cc2)n[nH]1	none (no result: GAA850 FXN act, DAX1 inh-2)
CNC(=O)C(=O)NCC1OCCN1S(=O)(=O)c1ccc(C)cc1 (stereo not drawn)	none
COC(=O)c1ccc2c(c1)C(NC(C)=O)CCc1cc(OC)c(OC)c(OC)c1-2 (stereo not drawn)	DAX1 inh-1 4.3
